Assay outcomes deposited in PubChem by several laboratories.
Hits are enriched below; roughly 13% of the tested compounds scored in any of these assays.
Lmaj promast = Leishmania major promastigote growth inhibition; AID 1063; 200,000 tested, 9% active; inhibition, % at 10 µM; Leishmania major promastigotes, resazurin fluorescence viability; in the data active = inhibition above about 50%;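 also: promastigotes grown with compound for 44 hours at 28 °C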
CHOP inhibitor = blocks CHOP induction under ER stress; CHO-K1 CHOP-promoter luciferase, tunicamycin-induced, 15-18 h; inhibition, % at 10 µM; 220,000 tested, 3.8% active;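 active = compounds that reduced the stress-induced luciferase reporter signal by more than about 70% of percent inhibition, limit read from the data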
RAM network inh = blocks the yeast RAM network | inhibition, % at 50 µM | S. cerevisiae dse1pr::URA3 reporter, 5-FOA growth OD615, 2 d; analog-sensitive cbk1-as2 kinase mutant strain | AID 868 | 190,000 tested, 1.8% active;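 active = inhibition above a set limit, 3 SD over mean compound inhibition, cut at about 8.4% in these data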;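 also: inhibition rescues growth on 5-FOA so higher OD means more RAM inhibition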
WT yeast gro inh = growth inhibition of WT yeast, mitochondrial fusion screen; mitochondrial fusion phenotypic screen, WT strain; inhibition, % at 10 µM; 190,000 tested, 2.1% active; in the data active = inhibition above about 58%; tested in S. cerevisiae
RAM efflux-def = RAM network inhibitors in efflux-deficient yeast; shares compounds with RAM network inh; S. cerevisiae efflux-deficient reporter strain, 5-FOA growth OD615, 2 days; max inhibition, %; 1,200 tested, under 10 active; AID 1305; call rule not given here
Numbers stand for hits; i = inactive; nt = not tested or not shown.

SMILES	Lmaj promast	CHOP inhibitor	RAM network inh	WT yeast gro inh	RAM efflux-def
CCOC(=O)c1c(NC(=O)CSc2nnc(-c3ccco3)o2)sc(C)c1C	i	i	11.5	i	i
O=C(CN(c1cccc(Cl)c1)S(=O)(=O)c1ccc(Cl)cc1)N1CCc2ccccc2C1	i	i	i	i	nt
COc1ccc(CCNC(=O)c2ccc(-c3ccc([N+](=O)[O-])cc3Cl)o2)cc1	i	i	13	i	i
CC1(C)Cc2c(sc3[nH]c(=S)[nH]c(=O)c23)CO1	i	i	i	i	nt
Cc1cc(C(=O)COc2ccccc2C(N)=O)c(C)n1C	i	i	i	i	nt
CC(=O)N1CCN(S(=O)(=O)c2cccc(C(=O)Nc3nc4c(s3)CCCC4)c2)CC1	i	i	i	i	nt
C=CCn1c(C)cc(C(=O)COC(=O)/C=C/c2cccc(OC)c2)c1C	i	i	19.7	i	i
COc1cccc(-c2nc(=S)c3c(n2Cc2ccco2)CCCC3)c1	i	i	14	i	i
O=C(COC(=O)c1ccc2c(=O)n3c(nc2c1)CCC3)Nc1ccc(OC(F)F)cc1	i	i	12.7	i	i
COc1cccc(CSc2nc3cc4c(cc3cc2C)OCCO4)c1	57	i	18	i	i
CCCn1c(=O)c(C(=O)Nc2ccccc2C(=O)OCC)c(O)c2ccccc21	i	i	15.6	i	i
O=C(NC(=S)N1CCN(Cc2ccccc2)CC1)c1ccco1	i	i	i	i	nt
CC1=NN(c2nc(-c3ccc(C)cc3)cs2)C(=O)C1N=Nc1ccc(C(N)=O)cc1 (stereo unspecified)	i	106.7	12.0	i	i
Cn1c(=O)c(C(=O)Nc2ccccc2S(N)(=O)=O)c(O)c2ccccc21	nt	i	nt	nt	nt
CCOC(=O)C1=C(C)N(CC(C)C)C(=O)C1	i	i	i	i	nt
CCOC(=O)c1c(NC(=O)CN2CCCc3ccccc32)sc(C)c1C	i	i	14	i	i
Cc1ccc(CS/C(Nc2ccccc2C)=C(\C#N)C(=O)NCc2ccco2)c(C)c1	i	i	13	i	i
O=C(NCc1ccccn1)c1ccc(Cn2c(=S)[nH]c3ccc(Br)cc3c2=O)cc1	i	i	i	i	nt
COc1cccc(N(CC(=O)NCC2CCCO2)C(=O)CCC(=O)Nc2nccs2)c1 (stereo unspecified)	i	i	i	i	nt
Cc1cccc(NCc2ccccc2OCc2ccccc2F)c1	i	i	i	i	nt
COc1ccc(Oc2ccc(/C=C/C(=O)c3cccc(OC)c3)cc2[N+](=O)[O-])cc1	100	i	11	i	i
C=CCSC1=N/C(=C/c2ccsc2)C(=O)N1c1ccccc1	i	i	14	i	i
COCCn1c(=NC(=O)c2sc3ccccc3c2Cl)sc2cc(S(N)(=O)=O)ccc21	i	75	16	i	i
CCOC(=O)c1c(NC(=O)CN2CCCc3ccccc32)sc(C)c1CC	i	i	15	i	i
CCC(C)N1C(=O)CN(C2CCCCCC2)C(=O)C1c1ccccc1F (stereo unspecified)	i	i	i	i	nt
SMILES	Lmaj promast	CHOP inhibitor	RAM network inh	WT yeast gro inh	RAM efflux-def
CCOC(=O)c1c(-c2ccc(C)o2)csc1NC(=O)CSc1nncs1	i	i	12	i	i
CC(=O)Oc1ccc(C(=O)Cc2ccc3ccccc3n2)c(O)c1C	i	i	i	i	nt
CN(C)S(=O)(=O)N1CCC(c2ccc(F)cc2)C(COc2ccc3c(c2)OCO3)C1 (stereo unspecified)	i	i	16.6	i	i
Nc1nonc1N/N=C/c1c(O)ccc2ccccc12	i	i	i	i	nt
CCSC1=N/C(=C\c2ccc3c(c2)OCO3)C(=O)S1	i	74	15	i	i
C=CCOC(=O)/C(=C/c1cccc2ccccc12)NC(=O)c1ccccc1	i	i	41.8	i	i
COc1ccccc1-n1cnc2c(c1=O)c1nc3ccccc3nc1n2-c1ccc(C)cc1	i	i	11	i	i
CCN(CC)CCOC(=O)c1cc(Cl)c(N)cc1OC	nt	i	nt	nt	nt
Cc1cccc(OCCOCCN2CCNCC2)c1C	i	i	i	i	nt
Cc1ccc(C(=O)Nc2ccc(C(=O)O)cc2)cc1S(=O)(=O)NCc1ccccc1	i	i	12.9	i	i
Cc1ccc(C)c(OCCn2cc(/C=C(\C#N)C(=O)NCC3CCCO3)c3ccccc32)c1 (stereo unspecified)	i	i	i	i	nt
COc1ccc(/C=N/NC(=O)c2snnc2C)c(OC)c1OC	i	i	i	i	nt
C/C(=N\OC(=O)c1ccc(Cl)cc1)c1sc(-c2ccccc2)nc1C	i	i	12	i	i
COc1ccc(Cc2nc3ccc(S(=O)(=O)N4CCOCC4)cc3[nH]2)cc1OC	i	i	i	i	nt
O=[N+]([O-])c1ccc(C2CCCC/C2=N/OCc2ccc(F)cc2)c([N+](=O)[O-])c1 (stereo unspecified)	54	i	13	i	i
Cc1ccc(C(C)C)c(OCC(=O)OCc2c(C)noc2C)c1	i	83.3	22.8	i	i
C=CCSc1nc(-c2ccc(OC)cc2)c(C#N)c(=O)n1CC=C	i	i	12	i	i
O=c1nc(/C=C/c2ccc(O)c(O)c2)oc2ccccc12	nt	i	nt	nt	nt
COc1ccc(/C=C/C(=O)Nc2cc(S(=O)(=O)N3CCCCC3)ccc2N2CCCCC2)cc1OC	96.6	i	11.8	i	i
CC1(C(=O)NCc2ccccn2)C=CCN1C(=O)c1ccccc1 (stereo unspecified)	i	i	i	i	nt
CCOc1ccc(-c2nn(-c3ccccc3)cc2/C=C2\SC(=S)N(Cc3ccco3)C2=O)cc1	i	i	12	i	i
CC(C)Oc1ccccc1OCCCCn1cnc2ccccc2c1=O	i	i	14	i	i
COc1cccc(-c2nnc(SCC(=O)Nc3ccc(OC)c(OC)c3)n2N)c1	i	i	11.7	i	i
CC1CCc2nc(NC(=O)Nc3ccc4c(c3)OCO4)sc2C1 (stereo unspecified)	i	84	23	i	i
O=c1[nH]c2ccsc2c(=O)n1CCO	nt	i	nt	nt	nt
SMILES	Lmaj promast	CHOP inhibitor	RAM network inh	WT yeast gro inh	RAM efflux-def
CCOc1ccccc1NC(=O)C(OC(=O)c1ccc(CC)cc1)c1ccccc1 (stereo unspecified)	i	i	15	i	i
O=C(NCc1ccco1)Nc1cccc([N+](=O)[O-])c1	nt	i	nt	nt	nt
COc1ccc(C(=O)c2ccccc2)cc1	i	i	i	i	nt
CC(C)N1CCN(Cc2ccc(C#CCCO)cc2)CC1CCO (stereo unspecified)	i	i	i	i	nt
Cc1ccc(-c2csc3nc(-c4ccncc4)[nH]c(=O)c23)cc1	nt	i	nt	nt	nt
OCCC1CN(Cc2cccnc2)CCN1CCc1ccccc1 (stereo unspecified)	i	i	i	i	nt
CCOC(=O)C1=NN(c2ccccc2C)C2=NC(C)=C(C(=O)OC)C(c3cccc(OC)c3)N12 (stereo unspecified)	i	i	22.7	i	i
CCOc1cc(C2C(C(=O)OCC(C)C)=C(C)N=C3SCCC(=O)N32)ccc1OC(C)=O (stereo unspecified)	i	i	i	nt	nt
Cc1cc(C(=O)COc2ccc(Cl)cc2Br)c(C)n1C	i	i	12	i	i
